# Experimental data from PubChem BioAssay (NCI).
# Compounds without any hit were thinned out: in the full panel of roughly 83,000, 20% have a hit.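 Assay: single dose, 48 h. Readout: percent growth (0 = no net growth; negative = cell death). Active: <10.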 A number with no mark means an inactive call. Active and inactive are the calls of the source.
# Tested on: NCI-H460 lung
# Experiment: NCI-60 one-dose screen, 48 h (100 = growth as untreated, 0 = no growth, -100 = all killed)
# Details: 10 µM unless noted
row,SMILES,growth
1,CCN(CC)S(=O)(=O)c1ccc2[nH]c(=O)cc(C(=O)Nc3ccc(OC)cc3OC)c2c1,123%
2,COc1ccc(/C=C/C(=O)OCC(=O)NNC(=O)c2ccccc2)cc1OC,110%
3,COc1ncc(-c2ccc3ncnc(Nc4cccc(Cl)c4)c3c2)cc1N(S(C)(=O)=O)S(C)(=O)=O,62.3%
4,Cc1c(C(=O)NCc2ccccc2)[n+](=O)c2cc(F)ccc2n1[O-],109%
5,COc1cc(Br)c(OC)cc1Br,99.3%
6,CN1CCN(CCCOc2ccc3nc(Nc4ccc(C(F)(F)F)c(Cl)c4)ccc3c2)CC1,-40% (active)
7,CC(=O)c1cc(C(=O)c2ccc3c(c2)Sc2ccccc2N3)c2cc(C)ccn12,1.02% (active)
8,Cc1cc(C(=O)O)c(N)c(C)n1,108%
9,c1ccc2c(c1)Oc1ccccc1C2C1c2ccccc2Oc2ccccc21,95.9%
10,CC/C=C\C[C@H](O)C/C=C1/C(=O)C(Cl)=C[C@@H]1C/C=C\CCCC(=O)O,97.7%
11,O=C(Nc1ccc(I)cc1)c1cc([N+](=O)[O-])ccc1O,33.7%
12,O=C(CSc1nc(-c2ccc(Cl)cc2)cn1-c1ccc(Cl)cc1)c1ccc(Br)cc1,50.8%
13,N#CC1=C(N)n2nc(-c3ccncc3)nc2NC1c1cccc2ccccc12 (stereo unspecified),100%
14,Cc1ccc2nc(-c3c(CCCO)noc3N)[nH]c(=O)c2c1,108%
15,COc1ccc(/C(=N\O)c2cc(OC)c(OC)c(OC)c2)c(OC)c1N,6.35% (active)
16,CCOc1ccc(/C=C/C=N/NC(N)=S)cc1,96%
17,C=C1C(=O)O[C@H]2[C@H]1CC/C(COC(=O)NCCc1cccc(OC)c1)=C\CC[C@@]1(C)O[C@@H]21,74.5%
18,Cc1c(C2=NNC(c3ccc4c(c3)OCO4)C2)[n+]([O-])c2ccccc2[n+]1[O-] (stereo unspecified),111%
19,O=S(=O)(NCCCNc1cc(-c2cn(-c3ccccc3)nc2-c2cccc(O)c2)ccn1)c1ccc(Br)cc1,5.69% (active)

row,SMILES,growth
1,COc1cccc2nc(Nc3ccc(NC(=O)c4ccc5ncccc5c4)cc3)ccc12,84.8%
2,COc1ncc(-c2ccc3ncnc(Nc4cccc(Cl)c4)c3c2)cc1NS(=O)(=O)CCN1CCOCC1,10.3%
3,O=C(OCCCCOC(=O)n1cnc2ccccc21)n1cnc2ccccc21,103%
4,Cc1cc(C)c2c(=O)[nH]c(SCC(=O)Nc3cccc(S(=O)(=O)N(C)C)c3)nc2n1,107%
5,Cc1ccc(S(=O)(=O)OCC(=O)Nc2ccc(C(=O)O)c(O)c2)cc1,103%
6,CN(C)c1nc(N)c(N=O)c(N)n1,110%
7,Cc1nc2scc(-c3ccccc3)n2c(=O)c1CCO,100%
8,Cc1ccc2c(c1)C(C)Cc1c(ncnc1-n1cnc3ccccc31)N2C (stereo unspecified),4.64% (active)
9,O=S(=O)(NCCNc1cc(-c2cn(-c3ccccc3)nc2-c2ccccc2)ccn1)c1cccc2ccccc12,44.4%
10,CCCCCCOc1ccc(C2(Cl)c3ccccc3N(C)c3ccccc32)cc1,-25.7% (active)
11,CN(C)C1CCC(NC2=CC(=O)C=CC2=O)CC1 (stereo unspecified),109%
12,CC(=O)N1Cc2ccccc2C(C)Cc2cc(Cl)ccc21 (stereo unspecified),105%
13,NC(N)=NC(N)=Nc1ccccc1-c1ccccc1,105%
14,Cc1oc2ncnc(Nc3ccccc3)c2c1C(=O)NCCO,98.6%
15,Cc1cc(NC(=O)COC(=O)c2sc3cc(F)ccc3c2Cl)no1,116%
16,CC1(C)OC2COC3(C(=O)O)OC(C)(C)OC3C2O1 (stereo unspecified),103%
17,C/C(=C\c1csc(C)n1)[C@@H]1C[C@@H]2O[C@]2(C)CCC[C@H](C)[C@H](O)[C@@H](C)C(=O)C(C)(C)[C@@H](O)CC(=O)N1,-85.5% (active)
18,COc1cc2c(cc1OCCCCn1c(-c3cc(=O)c4ccccc4o3)nc3ccccc31)N=C[C@@H]1CCCN1C2=O,112%
19,COc1cc(-c2csc(NC(=O)c3cc(C(F)(F)F)cc(C(F)(F)F)c3)n2)cc(OC)c1OC,13.8%

# Tested on: HOP-92 NSCLC
# Experiment: as above
# Details: 10 µM unless noted
row,SMILES,growth
1,CCN(CC)S(=O)(=O)c1ccc2[nH]c(=O)cc(C(=O)Nc3ccc(OC)cc3OC)c2c1,77.8%
2,COc1ccc(/C=C/C(=O)OCC(=O)NNC(=O)c2ccccc2)cc1OC,79.3%
3,COc1ncc(-c2ccc3ncnc(Nc4cccc(Cl)c4)c3c2)cc1N(S(C)(=O)=O)S(C)(=O)=O,7.62% (active)
4,Cc1c(C(=O)NCc2ccccc2)[n+](=O)c2cc(F)ccc2n1[O-],64.3%
5,COc1cc(Br)c(OC)cc1Br,96.9%
6,CN1CCN(CCCOc2ccc3nc(Nc4ccc(C(F)(F)F)c(Cl)c4)ccc3c2)CC1,7.32% (active)
7,CC(=O)c1cc(C(=O)c2ccc3c(c2)Sc2ccccc2N3)c2cc(C)ccn12,42.6%
8,Cc1cc(C(=O)O)c(N)c(C)n1,93.2%
9,c1ccc2c(c1)Oc1ccccc1C2C1c2ccccc2Oc2ccccc21,94.8%
10,CC/C=C\C[C@H](O)C/C=C1/C(=O)C(Cl)=C[C@@H]1C/C=C\CCCC(=O)O,98.3%
11,O=C(Nc1ccc(I)cc1)c1cc([N+](=O)[O-])ccc1O,-6.55% (active)
12,O=C(CSc1nc(-c2ccc(Cl)cc2)cn1-c1ccc(Cl)cc1)c1ccc(Br)cc1,43.9%
13,N#CC1=C(N)n2nc(-c3ccncc3)nc2NC1c1cccc2ccccc12 (stereo unspecified),40.4%
14,Cc1ccc2nc(-c3c(CCCO)noc3N)[nH]c(=O)c2c1,65.7%
15,COc1ccc(/C(=N\O)c2cc(OC)c(OC)c(OC)c2)c(OC)c1N,78.7%
16,CCOc1ccc(/C=C/C=N/NC(N)=S)cc1,89.3%
17,C=C1C(=O)O[C@H]2[C@H]1CC/C(COC(=O)NCCc1cccc(OC)c1)=C\CC[C@@]1(C)O[C@@H]21,44%
18,Cc1c(C2=NNC(c3ccc4c(c3)OCO4)C2)[n+]([O-])c2ccccc2[n+]1[O-] (stereo unspecified),83.6%
19,O=S(=O)(NCCCNc1cc(-c2cn(-c3ccccc3)nc2-c2cccc(O)c2)ccn1)c1ccc(Br)cc1,-5.67% (active)

row,SMILES,growth
1,COc1cccc2nc(Nc3ccc(NC(=O)c4ccc5ncccc5c4)cc3)ccc12,111%
2,COc1ncc(-c2ccc3ncnc(Nc4cccc(Cl)c4)c3c2)cc1NS(=O)(=O)CCN1CCOCC1,-26.3% (active)
3,O=C(OCCCCOC(=O)n1cnc2ccccc21)n1cnc2ccccc21,88.8%
4,Cc1cc(C)c2c(=O)[nH]c(SCC(=O)Nc3cccc(S(=O)(=O)N(C)C)c3)nc2n1,88.3%
5,Cc1ccc(S(=O)(=O)OCC(=O)Nc2ccc(C(=O)O)c(O)c2)cc1,-60.6% (active)
6,CN(C)c1nc(N)c(N=O)c(N)n1,102%
7,Cc1nc2scc(-c3ccccc3)n2c(=O)c1CCO,84.6%
8,Cc1ccc2c(c1)C(C)Cc1c(ncnc1-n1cnc3ccccc31)N2C (stereo unspecified),62.6%
9,O=S(=O)(NCCNc1cc(-c2cn(-c3ccccc3)nc2-c2ccccc2)ccn1)c1cccc2ccccc12,2.24% (active)
10,CCCCCCOc1ccc(C2(Cl)c3ccccc3N(C)c3ccccc32)cc1,83.1%
11,CN(C)C1CCC(NC2=CC(=O)C=CC2=O)CC1 (stereo unspecified),118%
12,CC(=O)N1Cc2ccccc2C(C)Cc2cc(Cl)ccc21 (stereo unspecified),99.3%
13,NC(N)=NC(N)=Nc1ccccc1-c1ccccc1,109%
14,Cc1oc2ncnc(Nc3ccccc3)c2c1C(=O)NCCO,88.6%
15,Cc1cc(NC(=O)COC(=O)c2sc3cc(F)ccc3c2Cl)no1,91.8%
16,CC1(C)OC2COC3(C(=O)O)OC(C)(C)OC3C2O1 (stereo unspecified),98.3%
17,C/C(=C\c1csc(C)n1)[C@@H]1C[C@@H]2O[C@]2(C)CCC[C@H](C)[C@H](O)[C@@H](C)C(=O)C(C)(C)[C@@H](O)CC(=O)N1,-47.2% (active)
18,COc1cc2c(cc1OCCCCn1c(-c3cc(=O)c4ccccc4o3)nc3ccccc31)N=C[C@@H]1CCCN1C2=O,66.5%
19,COc1cc(-c2csc(NC(=O)c3cc(C(F)(F)F)cc(C(F)(F)F)c3)n2)cc(OC)c1OC,-10.6% (active)
